Screening results (PubChem)
Beta apoptosis – blocks beta cell apoptosis | INS-1E cytokine-induced death, ATP luminescence, 48 h; percent of positive-control rescue, neutral wells zero | protection from apoptosis, % (no concentration beside the values) | 0.8% of 300,000 active;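 active means Every replicate reaches about 75%, or at least half do and their mean reaches it too, limit read from the data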;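 further: higher means more ATP so stronger rescue from cytokine killing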
697 NFkB inh – inhibitors of the PMA/ionomycin-induced NF-kB reporter in 697 B cells | 697 B-cell NF-kB luciferase reporter, 16 h | inhibition, % at 4 µM | 0.33% of 330,000 active | AID 435022; in the data active means inhibition above about 35%
Mdm2-MdmX inh – inhibitors of human Mdm2/MdmX interaction | 3% of 330,000 active | SaOS-2 split-luciferase Mdm2/MdmX complementation, luminescence | O15151+Q00987 | inhibition, % at 8 µM;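 active means inhibition of at least 50% at 8 µM in the primary screen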
Target sequence (O15151 whole entry, looked up): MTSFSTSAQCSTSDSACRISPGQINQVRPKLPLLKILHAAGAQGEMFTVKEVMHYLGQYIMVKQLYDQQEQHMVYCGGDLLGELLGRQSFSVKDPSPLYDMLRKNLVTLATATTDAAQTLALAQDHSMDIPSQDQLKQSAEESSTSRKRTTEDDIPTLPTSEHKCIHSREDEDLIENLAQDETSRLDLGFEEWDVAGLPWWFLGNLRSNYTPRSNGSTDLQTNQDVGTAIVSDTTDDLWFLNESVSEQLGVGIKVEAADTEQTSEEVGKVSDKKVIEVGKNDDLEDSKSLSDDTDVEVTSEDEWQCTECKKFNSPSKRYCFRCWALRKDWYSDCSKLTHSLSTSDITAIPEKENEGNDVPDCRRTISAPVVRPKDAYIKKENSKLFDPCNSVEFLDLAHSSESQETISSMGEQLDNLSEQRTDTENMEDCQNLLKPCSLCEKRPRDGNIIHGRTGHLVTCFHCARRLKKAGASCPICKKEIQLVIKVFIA
Target sequence (Q00987 whole entry, looked up): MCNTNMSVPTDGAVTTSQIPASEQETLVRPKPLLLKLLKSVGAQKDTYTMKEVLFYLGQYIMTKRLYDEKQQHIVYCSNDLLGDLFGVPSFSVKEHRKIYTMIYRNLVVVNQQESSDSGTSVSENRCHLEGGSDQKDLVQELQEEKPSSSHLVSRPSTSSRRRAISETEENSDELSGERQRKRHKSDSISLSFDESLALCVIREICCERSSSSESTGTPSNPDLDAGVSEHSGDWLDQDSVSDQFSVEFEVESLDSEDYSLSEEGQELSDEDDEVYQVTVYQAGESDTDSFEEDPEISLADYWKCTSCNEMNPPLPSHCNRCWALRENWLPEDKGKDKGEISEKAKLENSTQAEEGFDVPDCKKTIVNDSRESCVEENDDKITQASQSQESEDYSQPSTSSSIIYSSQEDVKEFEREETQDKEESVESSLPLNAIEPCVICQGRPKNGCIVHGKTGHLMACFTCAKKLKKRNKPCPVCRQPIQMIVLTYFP
Gli-Sufu antag – Gli-Sufu pathway antagonism | Sufu-KO-LIGHT fibroblasts, Gli luciferase reporter luminescence | inhibition, % at 5 µM | 0.74% of 340,000 active;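 active means inhibition above about 55%, limit read from the data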
Jurkat NFkB inh – inhibitors of the PMA/ionomycin-induced NF-kB reporter in Jurkat cells. PMA/ionomycin-induced NF-kB luciferase reporter, luminescence. inhibition, % at 4 µM. 0.53% of 330,000 active. AID 435003; in the data active means inhibition above about 50%
Mdm2-MdmX conf – human Mdm2/MdmX binding inhibition, confirmed; shares compounds with Mdm2-MdmX inh; 55% of 10,000 active; inhibition, % at 8 µM; AID 489028; luminescent assay; in the data active means inhibition above about 40%
Full FLuc ctr – inhibits full-length luciferase, flagging false Mdm2/MdmX hits; shares compounds with Mdm2-MdmX inh; inhibition, % at 8 µM; 77% of 6,200 active; SaOS-2 full-length luciferase counterscreen, luminescence; AID 504607;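 active means mean inhibition at 8 µM reaching about 37%, which flags the compound as non-specific, limit read from the data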;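 further: p53-null SaOS-2 cells with luciferase driven by a doxycycline-inducible promoter; compound on cells about two nights before reading with doxycycline added after day one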
A number is an active result; – = inactive; · = not tested or not shown. The list is not random: actives were taken first. Their share in the collection is about 4%.

SMILES	Beta apoptosis	697 NFkB inh	Mdm2-MdmX inh	Gli-Sufu antag	Jurkat NFkB inh	Mdm2-MdmX conf	others
COc1ccc2c(c1)CC/C2=N\OC(=O)c1cccc(C)c1	–	–	97	–	–	55	Full FLuc ctr=–
Cc1nnc(SCC(=O)N2CCN(c3cccc(Cl)c3)CC2)n1C1CC1	–	–	–	–	–	·
Cc1cccc(C)c1Oc1nc(-c2ccccc2)ncc1S(=O)(=O)c1ccccc1	–	–	52	–	–	–
Cc1nc2cc(-c3cccc(F)c3)nn2c(C)c1CCC(=O)NC(C)c1ccc2c(c1)OCCO2 (centres undefined)	–	–	–	–	–	·
CC(=O)OCC(=O)C1=CCC2C3CCC4=CC(=O)C=CC4(C)C3(F)C(OC(C)=O)CC12C (centres undefined)	–	–	78	–	–	49	Full FLuc ctr=46
COc1c(/C=N/Nc2ccc([N+](=O)[O-])cc2[N+](=O)[O-])c(C)nn1-c1ccccc1	–	–	54.1	–	–	–
O=C(Nc1ccc(Cl)cc1)c1nc[nH]c1C(=O)NCCCCNC(=O)c1[nH]cnc1C(=O)Nc1ccc(Cl)cc1	–	–	99.3	–	–	73.2	Full FLuc ctr=69.4
CCOc1ccc(CN(C)CC(O)COC(c2ccc(OC)cc2)c2ccc(OC)cc2)cc1 (centres undefined)	–	–	59	–	–	–
CCCCCC(=O)Nc1cc(S(=O)(=O)O)cc2cc(S(=O)(=O)O)cc(O)c12	·	·	·	–	·	·
O=C(NCCCc1ccccc1)c1c(O)nc2sccn2c1=O	·	–	75	–	–	57	Full FLuc ctr=52
O=C(CSc1nnc(C2CCCCC2)o1)Nc1ccccc1Cl	–	–	–	–	–	·
CCOC(=O)C1(CCCc2ccccc2)CCN(C(=O)C2CCCN(C(N)=O)C2)CC1 (centres undefined)	–	–	–	–	–	·
CC(C)c1cccc(C(C)C)c1NC(=O)c1ccc(OCC(=O)NCc2ccccc2)cc1	–	–	75.5	·	–	59.9	Full FLuc ctr=56.5
Cc1cccn2c(=O)c3cc(C(=O)NC4CCCC4)c(=N)n(CC4CCCO4)c3nc12 (centres undefined)	–	–	–	–	–	·
CCc1cccc2c1Sc1ccccc1CC2N1CCNCC1 (centres undefined)	·	–	71	–	–	–
CCCCN(CC)CCNC(=S)Nc1ccc2nc(N3CCN(C)CC3)cc(C)c2c1	–	–	67	–	–	45	Full FLuc ctr=75
O=C1C2C(c3ccccc3)CC=CC2[C@H](c2ccc(C(F)(F)F)cc2)N1Cc1ccccc1 (some centres undefined)	–	–	79	–	–	43	Full FLuc ctr=63
Cc1ccccc1NC1=CC(=O)CC(C)(C)C1	·	–	–	–	–	·
O=C1[C@@H](Oc2ccccc2)[C@@H](c2cnc3ccccc3c2)N1c1ccccc1	·	–	52.8	–	·	54.1	Full FLuc ctr=56.4
CC1(OC(=O)C2CCCC2)C(=O)C=C2C=C(c3ccsc3)N(C(CO)CO)C=C2C1=O (centres undefined)	–	–	–	–	–	·
COc1cc(Br)cc(/C=N/NC(=O)Cc2ccccc2)c1O	–	–	–	–	–	·
Cc1ccc(-c2cc(-c3ccc4c(c3)OCO4)c(C#N)c(N)n2)o1	–	–	56.7	–	–	–
CCCCCn1c(SCC(=O)c2ccccc2)nc2cc(C(=O)NCC3CCCO3)ccc2c1=O (centres undefined)	·	·	·	–	·	·
COc1cccc(C2NC(=S)NC(C)=C2C(=O)c2ccccc2)c1OC (centres undefined)	–	–	51.0	–	–	49.1	Full FLuc ctr=78.0
Cc1cc(C)c(OCC(=O)OCC(=O)N2c3ccccc3CC2C)c(C)c1 (centres undefined)	–	–	–	–	–	·
SMILES	Beta apoptosis	697 NFkB inh	Mdm2-MdmX inh	Gli-Sufu antag	Jurkat NFkB inh	Mdm2-MdmX conf	others
C=CCNC(=O)/C(C#N)=C\c1cc(Cl)c(O)c(OCC)c1	–	·	·	–	·	·
CCCC12C(=O)C(C)(C(c3ccccc3)=C1c1ccccc1)C1C(=O)N(c3ccc(C)cc3)C(=O)C12 (centres undefined)	105	–	80	–	–	80	Full FLuc ctr=69
COc1ccc(-c2ccc(OC)c([C@H]3[C@H]4C=CC[C@@H](C)[C@@H]4C(=O)N3Cc3ccccc3)c2)cc1OC	–	–	58	–	–	–
O=C(NNC(=O)C1CCN(S(=O)(=O)c2ccccc2)CC1)c1ccccc1O	–	–	–	–	–	·
CCN(CC)CCNC(=O)c1ccc(NC(=O)c2cccc(S(=O)(=O)N3c4ccccc4CC3C)c2)cc1 (centres undefined)	–	–	80	–	–	–
CCCCCn1ccc(=N)cc1	–	–	–	–	–	·
COc1cc(NC(=O)c2cccc([N+](=O)[O-])c2)ccc1NC(=O)c1cc2ccccc2o1	–	–	81.4	–	–	–	Full FLuc ctr=87.8
CN1CCN(S(=O)(=O)c2ccc(N(C)Cc3cccc(F)c3)nc2)CC1	–	–	–	–	–	·
CCOC(=O)c1cc(S(=O)(=O)N(C)Cc2ccccc2)cn1C	–	–	–	–	–	·
COc1ccc(C(=O)/C=C/c2ccc(OC(=O)c3cc(OC)c(OC)c(OC)c3)cc2)cc1	–	–	57	–	–	–
Cc1cc(N)c2ccccc2n1	–	–	–	–	–	·
CCOc1ccc2nc(NC3=NC(C)(C)C=C(C)N3)nc(C)c2c1	–	–	72	–	–	–
CCOc1ccc(C(=O)/C=C/Nc2ccc(S(=O)(=O)N=C(N)N)cc2)cc1	–	–	74	–	–	–
COc1ccccc1CNC(=O)/C=C/c1ccc(S(=O)(=O)N2CCOCC2)cc1	–	–	–	–	–	·
O=C(Nc1ccc(O)c2c(=O)cc(-c3ccccc3Cl)oc12)c1ccc(Cl)c(Cl)c1	–	–	66	–	–	–
COc1ccc(NC(=O)CSc2nc3sc(C)c(C)c3c(=O)n2Cc2ccco2)cc1	–	–	87	–	–	–
O=c1c2ccccc2nnn1CSc1nnc2sc3ccccc3n12	–	–	53	·	–	54	Full FLuc ctr=113
Cc1cnc(CNC(=O)c2ccc3oc(Cc4ccc(Cl)cc4)nc3c2)cn1	–	–	–	–	–	·
CCC(CC)C(=O)Nc1ccc(-c2cn3cccnc3n2)cc1	·	–	–	–	–	·
Cc1nc(C(=O)Nc2ccc(Cl)cc2)sc1C1(C)CC(c2cccc([N+](=O)[O-])c2)=NO1 (centres undefined)	–	–	60.7	–	–	–	Full FLuc ctr=47.0
COc1ccc2cc(C)c(SCC(=O)Nc3cc(C)on3)nc2c1	·	–	–	–	–	–
CC1(C)O[C@@H](CC(=O)O)[C@]23CO[C@H](C(=O)[C@]4(C)C2CC[C@@]2(C)[C@H](c5ccoc5)OC(=O)C5O[C@]524)[C@@H]13 (some centres undefined)	–	–	–	–	–	·
Cc1cccc(OCCCN2C(=O)C(=O)c3cc(C)ccc32)c1	–	–	59	–	–	69	Full FLuc ctr=65
CC(=O)c1ccc(Nc2nc(N3CCOCC3)nc(N3CCOCC3)n2)cc1	–	–	–	–	–	·
CC1=C(C(=O)Nc2cccc(C(=O)NC3CCCCC3C)c2)SCCO1 (centres undefined)	–	–	–	–	–	·
Cc1cccc(C(=O)Nc2cccc(C(=O)Nc3cc(C)ccn3)c2)c1	–	–	–	–	–	·
S=C(NNc1ccnc2cc(Cl)ccc12)Nc1ccc(Cl)cc1Cl	–	–	91.5	–	–	–	Full FLuc ctr=48.9
COc1cccc(CN2CC(C(=O)NCCOc3ccccc3)CCC2=O)c1 (centres undefined)	–	–	–	–	–	·
